RORg inh = qHTS for inhibitors of ROR gamma transcriptional activity; Drosophila S2 Gal4-RORgamma UAS-luciferase reporter, 20 h; Nuclear receptor ROR-gamma (Mus musculus), P51450; Potency, µM (doses to about 53.6 µM), inactives show top-dose activity change, negative = inhibition, actives largely listed as inhibitors; 5.4% of 310,000 active; note: nearly all actives have a fitted effect of over 60% in size
Target sequence (P51450 whole entry, looked up, the tested form may be a part): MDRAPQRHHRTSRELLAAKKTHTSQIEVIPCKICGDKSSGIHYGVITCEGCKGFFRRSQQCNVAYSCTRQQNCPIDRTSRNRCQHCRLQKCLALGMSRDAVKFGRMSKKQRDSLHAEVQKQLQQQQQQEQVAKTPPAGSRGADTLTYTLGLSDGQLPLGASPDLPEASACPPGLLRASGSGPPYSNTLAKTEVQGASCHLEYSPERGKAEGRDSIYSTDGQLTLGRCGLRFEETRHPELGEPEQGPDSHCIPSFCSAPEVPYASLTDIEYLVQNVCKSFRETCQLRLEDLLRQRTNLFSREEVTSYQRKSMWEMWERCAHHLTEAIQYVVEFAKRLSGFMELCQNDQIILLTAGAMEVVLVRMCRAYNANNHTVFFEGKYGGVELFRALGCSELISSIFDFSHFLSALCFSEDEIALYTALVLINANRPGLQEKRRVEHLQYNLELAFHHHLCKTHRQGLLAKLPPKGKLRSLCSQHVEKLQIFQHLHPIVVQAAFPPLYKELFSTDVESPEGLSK
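Schneider cells (Drosophila), stable Gal4 DBD–ROR gamma + UAS-luc; 1 hr cmpd preincubation; Cu2+ induction 700 uM final; 20 hr ambient; luminescence.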
VP16 counter = VP16 counterscreen qHTS for inhibitors of ROR gamma transcriptional activity | Drosophila S2 Gal4-VP16 UAS-luciferase, luminescence, 20 h | Potency, µM (doses to about 53.6 µM), without a hit: at the highest dose activity, negative = inhibition, actives largely listed as inhibitors | 3.5% of 310,000 active | AID 2546, 2010;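 note: Gal4-VP16 expression switched on by copper sulfate through the metallothionein promoter; nearly all actives have a fitted effect of over 50% in size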
KinaseGlo FLuc = Counterscreen for Luciferase (Kinase-Glo TM) Inhibition | Luciferin 4-monooxygenase (Photuris pensylvanica), Q27757 | Kinase-Glo luciferase, ATP luminescence, 8 min | Potency, µM (titrated, usually from 38.3 µM), for the others: top-dose activity change, negative = inhibition, actives largely listed as inhibitors | 0.28% of 200,000 active | AID 1379, 2008; note: nearly all actives have a fitted effect of over 60% in size
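Luminescence was the read-out, taken after 8-minute incubation at ambient temperature. Luciferase turned over luciferin with 10 uM ATP in imidazole pH 7.2 buffer containing KCl, MgCl2, Tween 20 and BSA.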
Active calls of the source: *; ? = inconclusive; · = no result shown; [ ] = dose if it differs, or a comment. A selection: hits, their analogues and other compounds. The true share with any hit is near 6.2%. Calls come from the whole dose curve; as a rule, active = well fitted curve in the direction sought with a large enough effect; inconclusive = small, poorly fitted or top-dose-only effect, or another doubt; inactive = no such curve, though single readings can be large; an effect the other way counts as inactive or inconclusive. % is set by controls: 0 for no effect and ±100 for the full control effect; potency is the fitted concentration of half-maximal effect.

SMILES	RORg inh	VP16 counter	KinaseGlo FLuc
COc1ccccc1Cn1c(/C=C/c2ccccc2)nc2ccccc21	?	22µM*	-22%
Cc1ccc(Cc2cnc(NC(=O)c3ccco3)s2)cc1	?	5.6µM*	-5%
COc1cccc(C(C)NC(=O)Nc2cc(Cl)ccc2OC)c1 (stereo unspecified)	-36%	-23%	-1%
COc1ccc(-c2c[n+]3c(n2-c2ccccc2)SCC3)cc1	21%	-16%	·
CCOC(=O)c1ccc(N=Nc2c(C)[nH]n(-c3ccccc3)c2=O)cc1	23%	-14%	·
COc1ccc(/C=N/Nc2nc(N3CCCCC3)nc(N3CCCCC3)n2)cc1[N+](=O)[O-]	16µM*	-8%	0%
CCN1C(=O)/C(=C/c2ccc(N3CCCC3)cc2)NC1=S	0.79µM*	-86%	0%
COc1ccc(C2=Nn3c(nnc3-c3ccccc3O)SC2)c(OC)c1	-11%	1%	·
Cc1cc(C)nc(NS(=O)(=O)c2ccc(NC(=O)c3ccc(S(=O)(=O)N4CC(C)OC(C)C4)cc3)cc2)n1 (stereo unspecified)	25%	?	0%
FC(F)(F)c1ccc(CN2C[C@@H]3C(c4ccc(C(F)(F)F)cc4)C4(c5ccccc5)CC3(C4)[C@H]2c2ccccc2)cc1 (stereo partly specified)	-21%	7%	-4%
Cc1ccc2[nH]c(C)cc(=O)c2c1	-17%[96.6 µM]	-7%[96.6 µM]	-3%[39.9 µM]
COC(=O)CSc1nnc(NC(=O)c2ccc3c(c2)OCO3)s1	6.3µM*	?	·
Cc1nn2c(NCCCN(C)C)c3c(nc2c1-c1ccccc1)CCCC3	?	3%	·
Cc1ccc2c(c1)C=CC(C#N)N2C(=O)c1ccccc1 (stereo unspecified)	-10%	-10%	-2%
CCCCNc1nc(N(C)c2ccccc2)nc(-n2ccnc2)n1	10µM*	?	-2%
Cc1ccc(C2=[N+]([O-])C3(CCCCC/C3=N\NC(N)=O)N(O)C2(C)C)o1 (stereo unspecified)	1%	-24%	6%
Cc1cc(NC(=O)c2cc(-c3ccccc3)on2)n(-c2ccccc2)n1	-1%	-8%	1%
O=C(NCCNc1ccnc2cc(Cl)ccc12)c1ccccc1F	?	11µM*	·
Fc1cccc(NC(=S)NCCCN2CCOCC2)c1	-1%	9%	-1%
COc1ccccc1-c1nc(SCC(=O)Nc2ccccc2)n[nH]1	1%	1%	·
O=C(NCCS(=O)c1ccc(Cl)cc1)c1cccc(Cl)c1 (stereo unspecified)	9%	1%	2%
CNC(=O)C(=O)Nc1nc(C23CC4CC(CC(C4)C2)C3)cs1	-42%	12%	5%
Cc1ccc(NC(=S)NCCC(c2ccccc2)c2ccccc2)c(C)c1	3.5µM*	-9%[0.365 µM]	0%
CCCCn1c(C)cc2c(c1=O)C1O[C@](c3ccc(OC)cc3)(Cc3cc(OC)c(OC)cc31)O2	10%[10 µM]	-28%[10 µM]	·
Cc1ccc(/C=N/Nc2cn[nH]c(=O)n2)o1	?	-8%	-5%
SMILES	RORg inh	VP16 counter	KinaseGlo FLuc
COC(=O)c1ccccc1NC(=S)NC(=O)C1CCCCC1	13µM*	?	-2%
COc1ccc(/C(C)=N\Nc2nc(-c3ccccc3)cc(=O)[nH]2)cc1	-18%	-19%	-4%
CCC(=O)Nc1nnc(-c2ccc(OC)cc2)o1	?	11µM*	-2%
CC(=O)NCCC(=O)Nc1ccc(F)cc1C	-18%	-6%	-6%
CCN1C(=O)CC(c2ccco2)Sc2ccccc21 (stereo unspecified)	-29%	20%	0%
COc1cc(OC)c2c(c1C(CCN1CCN(c3ccccc3)CC1)c1ccc(N(C)C)cc1)OC(=O)CC2c1ccc(N(C)C)cc1 (stereo unspecified)	7%	-6%	·
CC(=O)c1ccc(N2CCN(C(=O)CCN3C(=S)NC(C)(C)CC3C)CC2)cc1 (stereo unspecified)	?	23%	1%
N#CCCn1c(=O)c(-c2cccs2)nc2cnc(Oc3cccc(Cl)c3)nc21	-1%	-3%	-7%
Cc1c(Cl)cccc1NC(=O)CCC(=O)N/N=C/c1ccc[nH]1	?	?	-1%
CCN(CC)S(=O)(=O)c1ccc2oc(C(=O)NC3CC3)c(C)c2c1	?	-6%	·
NC(=S)N/N=C1\CC(c2ccc3c(c2)OCCO3)Oc2ccc(F)cc21 (stereo unspecified)	6.3µM*	6.3µM*	·
O=C(Nc1ccc2c(c1)OCCO2)c1ccc(Cl)c(Cl)c1	23%	-15%	·
O=C(CS(=O)(=O)c1ccc(Cl)cc1)Nc1nnc(-c2cccs2)o1	14µM*	?	·
Cc1ccccc1/C=C\c1nc2ccccc2c(=O)[nH]1	-5%	3%	-7%
COc1ccc2nc3c(nc2c1)C(=O)c1ccccc1-3	·	·	-8%
COc1ccc(S(=O)(=O)N(CC(=O)N2CCOCC2)c2ccc(F)cc2)cc1OC	-15%	3%	·
CC(C)(C)OC(=O)NC(Cc1ccccc1)C(=O)NC1COC2CC(n3cc(F)c(=O)[nH]c3=O)OC12 (stereo unspecified)	43%	4%	·
Cc1cc(Br)ccc1SCC(=O)OC/C(O)=C(\C#N)c1nc2ccccc2[nH]1	0%	?	·
CC(C)Nc1nc(-c2ccccn2)nc(-c2ccccc2)c1C#N	2.5µM*	?	-1%
O=C(O)CCCN1C(=O)/C(=C/c2ccncc2)SC1=S	8.9µM*	10µM*	·
CC(C)CC1OC(=O)C2=CCCCC21 (stereo unspecified)	5%	3%	·
CC(C)(C)c1n[nH]c2c1CCCC2	11µM*	-21%	-2%
CCNc1nc2c(c(=O)n(C)c(=O)n2C)n1Cc1ccc(Cl)cc1	?	4.5µM*	·
CC(C)c1ccc(N2C=Nc3ccc(C(C)C)cc3C2)cc1	7.9µM*	?	·
Cc1csc(NC(=O)c2ccc3c(c2)OCO3)n1	?	-23%	·
SMILES	RORg inh	VP16 counter	KinaseGlo FLuc
CCO[C@H]1OC(C(=O)NC2CC2)=C[C@@H](C2CC2)[C@@H]1CCCO	2%	-3%	·
N=C(N)N=Nc1c(O)[nH]c2ccc(Br)cc12	-3%	-1%	1%
Cc1c(NC(=O)c2ccccc2NC(=O)COc2ccccc2)cccc1C(=O)O	7.9µM*	13µM*	·
COc1cc(C(=O)NC(=S)Nc2cccc(-c3cc4ccccc4oc3=O)c2)cc(OC)c1OC	?	-6%	1%
O=C(N/N=C/c1cc([N+](=O)[O-])ccc1O)c1ccncc1	?	4%	·
COCc1cc(CN(C)C(=O)C2CCC(=O)N(Cc3cccc(OC)c3)C2)[nH]n1 (stereo unspecified)	-3%	6%	·
O=S(=O)(c1cnc[nH]1)N1CCc2ccccc21	-11%	4%	-8%
COc1ccc(C(=O)N/N=C/c2ccc(SC)cc2)cc1	?	0%	3%
COc1cc(C(=O)NC(=S)Nc2ccccc2N2CCOCC2)cc(OC)c1OC	-16%	-13%	·

From PubChem BioAssay
